Reference: PubChem BioAssay AID588852 (The Scripps Research Institute Molecular Screening Center, 2011)
About 4,600 (1.3%) of roughly 360,000 compounds were called active.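 The calls were made as follows: active = percent inhibition above its own plate's cutoff, namely the mean of that plate's compound wells plus 3 SD; inactive = the rest.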 Only a selection was taken, and actives are over-represented in it overall.

Biological target: Muscarinic acetylcholine receptor M1 (Homo sapiens) (UniProt P11229)
Sequence (P11229 whole entry, looked up): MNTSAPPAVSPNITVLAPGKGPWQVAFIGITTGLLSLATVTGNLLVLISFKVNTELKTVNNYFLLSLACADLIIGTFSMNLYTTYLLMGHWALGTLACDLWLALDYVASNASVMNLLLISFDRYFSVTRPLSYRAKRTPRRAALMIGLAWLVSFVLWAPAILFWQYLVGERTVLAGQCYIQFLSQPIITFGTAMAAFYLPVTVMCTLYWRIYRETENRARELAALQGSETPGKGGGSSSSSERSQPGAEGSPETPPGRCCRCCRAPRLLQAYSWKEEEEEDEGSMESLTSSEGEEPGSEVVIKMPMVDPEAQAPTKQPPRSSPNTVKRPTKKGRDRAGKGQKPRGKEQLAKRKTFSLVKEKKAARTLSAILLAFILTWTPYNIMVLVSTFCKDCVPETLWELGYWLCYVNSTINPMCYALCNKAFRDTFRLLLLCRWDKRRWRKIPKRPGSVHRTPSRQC
Assay: human M1 muscarinic receptor antagonists, primary screen, CHO-K1 cells, Fluo-8 calcium fluorescence, 1536-well (AID 588852);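 also: peak over basal fluorescence ratio during 140 s after agonist addition; 0% = ACh EC80 plus DMSO and 100% = DMSO alone without agonist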
Conditions: CHO-K1 hM1, Fluo-8 calcium fluorescence, ACh EC80 antagonist; at 3 µM; hits give high values

| SMILES | inhibition |
| --- | --- |
| COc1ccccc1C(CNC(=O)c1cccc(S(=O)(=O)Nc2ccc(F)cc2)c1)N(C)C (configuration not stated) | 100% (active) |
| CN(Cc1ccccc1F)C(=O)C(Cc1ccccc1)NC(=O)c1ccccc1 (configuration not stated) | 33.5% (active) |
| Cc1ccc(S(=O)(=O)N2CC[C@H]3[C@@H](C2)C(=O)C[C@@H](c2ccccc2)N3S(=O)(=O)c2ccc(C)cc2)cc1 | -2.99% (inactive) |
| COC(=O)[C@]1(S(=O)(=O)c2ccccc2)C[C@@H]2ON=C(c3ccc(OC)cc3)[C@@H]2C1 | -7.9% (inactive) |
| CCc1ccc(NC(=O)CN2C(=O)COc3ccc(S(=O)(=O)N4CCCC4)cc32)cc1 | -15.9% (inactive) |
| Cc1ccnc(NC(=O)C(C)N2C(=O)c3ccccc3C2=O)c1 (configuration not stated) | -0.26% (inactive) |
| Cc1ccc(CN2CC(N3CCC(Cc4ccccc4)CC3)CS2(=O)=O)cc1 (configuration not stated) | -11.4% (inactive) |
| Cc1cccc(NS(=O)(=O)c2ccc([N+](=O)[O-])cc2)n1 | -16.4% (inactive) |
| O=C(CSc1nc2ncccc2[nH]1)Nc1ccc2c(c1)OCCO2 | -2.03% (inactive) |
| CC1CCC2CCCCC2N1C(=O)c1cc([N+](=O)[O-])cc([N+](=O)[O-])c1 (configuration not stated) | -3.75% (inactive) |
| COc1ccc(C2CC(c3cccs3)=NN2C(=O)CSc2nnc(N)s2)cc1OC (configuration not stated) | 48.8% (active) |
| CCOc1ccc(CCNC(=O)COC(=O)C2CCN(c3ccc(C(F)(F)F)cn3)CC2)cc1OCC | 38.9% (active) |
| Fc1cccc(Cc2c(-c3cccc(Cl)c3)nc3ccc(Br)cn23)c1 | -20.5% (inactive) |
| Cc1c(CN2CCCC(C(=O)c3cccc(Cl)c3)C2)c(=O)n(-c2ccccc2)n1C (configuration not stated) | 27.6% (active) |
| Cn1c(-c2ccc(C(F)(F)F)cc2)cc2onc(-c3ccccc3)c2c1=O | 2.31% (inactive) |
| CN(CCOc1ccccc1)Cc1nc2cc(Cl)ccc2c(=O)[nH]1 | -3.58% (inactive) |
| COc1cc(-c2nc(S(=O)(=O)c3ccc(Cl)cc3)c(N(C)C)o2)cc(OC)c1OC | -1.63% (inactive) |
| CCOC1=C2CN(S(=O)(=O)c3ccc(C)cc3)[C@H](c3cccs3)C[C@H]2[C@H]2C(=O)N(c3ccccc3)C(=O)[C@H]2C1 | 1.5% (inactive) |
| COc1ccc(S(=O)(=O)Nc2cccnc2)c(Cl)c1Cl | 9.26% (inactive) |

| SMILES | inhibition |
| --- | --- |
| CC(C)(C)C(=O)NC1CC2CCCC(C1)N2C(=O)Nc1ccccc1F (configuration not stated) | -7.35% (inactive) |
| CC(=O)n1cc([C@@H]2C=C(C(=O)N3CCN(Cc4ccc5c(c4)OCO5)CC3)O[C@H](OCc3ccc(CO)cc3)C2)c2ccccc21 | 15.6% (inactive) |
| CCCOc1ccc(N2CC(C(=O)Nc3ccccn3)CC2=O)cc1 (configuration not stated) | -17.6% (inactive) |
| O=C(Nc1ccc(S(=O)(=O)Nc2nccs2)cc1)c1cc(-c2ccncc2)nc2ccccc12 | -10.5% (inactive) |
| Cn1c(SCC(=O)N2CCCc3ccccc32)nc2ccccc2c1=O | 31.9% (active) |
| Cc1cccc(C(=O)OC(C)CN2CCN(C)CC2)c1 (configuration not stated) | -1.32% (inactive) |
| Cc1ccc(S(=O)(=O)N2CCOCC2)cc1C(=O)NCc1ccc(F)cc1 | 9.1% (inactive) |
| COc1ccc(C(c2nnnn2C2CCCC2)N2CCN(C/C=C/c3ccccc3)CC2)cc1 (configuration not stated) | 48.7% (active) |
| CCN(CC)c1ccc(NC(=O)CN2CCN(c3ccccn3)CC2)cc1 | -1.84% (inactive) |
| COc1ccccc1NC(=S)N1CCN(c2ccc(F)cc2)CC1 | -20.2% (inactive) |
| Cc1cc(Br)cn2c(Cc3ccsc3)c(-c3ccc(C#N)cc3)nc12 | -2.47% (inactive) |
| CCOC(=O)c1[nH]c2ccc(OC)cc2c1NC(=O)N1CCOCC1 | -21.5% (inactive) |
| CN1CCN(C2Cc3ccc(Cl)cc3Sc3ccc(F)cc32)CC1 (configuration not stated) | 60% (active) |
| O=S(=O)(Cc1nnnn1-c1ccc(Br)cc1)c1ccc(F)cc1 | -2.5% (inactive) |
| COc1ccccc1CNC(=O)Cn1c(=O)oc2cc(Cl)ccc21 | -12.3% (inactive) |
| CC(=O)c1c(N)n(C)c(=O)n(C)c1=O | -33.5% (inactive) |
| CC(C)CCNC(=O)c1[nH]c(C(F)(F)F)nc1-c1ccccc1 | -26.6% (inactive) |
| CC(=O)N(Cc1cc(=O)[nH]c2ccccc12)c1ccc(C)cc1C | -12.4% (inactive) |
| O=C(c1ccco1)N1CCN(C(=O)C2c3ccccc3Oc3ccccc32)CC1 | 11.3% (inactive) |

| SMILES | inhibition |
| --- | --- |
| COc1ccc(Nc2cc(=O)n(-c3ccccc3)c3c2c(=O)n(C)c(=O)n3C)cc1 | 12.9% (inactive) |
| Cc1cc(C)cc(OCC(=O)OCC(=O)NC2CCCC2)c1 | 5.15% (inactive) |
| COCCCNC(=O)CN1C(=O)CSc2ccc(S(=O)(=O)N3CCOCC3)cc21 | -6.65% (inactive) |
| CC1CCC2(CC1)NC(=O)N(CC(=O)NCc1ccco1)C2=O (configuration not stated) | 16.7% (inactive) |
| COc1ccc(CN2CCCC(C(=O)c3ccc(Cl)cc3)C2)cc1Cn1cncn1 (configuration not stated) | 75.4% (active) |
| CC(=O)NS(=O)(=O)c1ccc2c(c1)Cc1cc(S(=O)(=O)NC(C)=O)ccc1-2 | -13.4% (inactive) |
| CCc1ccccc1NC(=O)NCCN1CCCCC1 | -20.3% (inactive) |
| COc1ccc(C2CC(c3cccs3)=NN2C(=O)COC(=O)c2cc3ccccc3cc2O)cc1OC (configuration not stated) | -1.73% (inactive) |
| COc1ccc(CNC(=O)C(c2ccc(O)cc2)N(Cc2ccco2)C(=O)c2snc(C(N)=O)c2N)cc1 (configuration not stated) | 34.8% (active) |
| C[C@H]1CN([C@@H](C)CO)C(=O)CCCn2cc(nn2)CO[C@@H]1CN(C)S(=O)(=O)c1cccc(C#N)c1 | -7.84% (inactive) |
| CCCCCn1c(=O)[nH]c2cc(C(=O)NCCCN3CCCCC3C)ccc2c1=O (configuration not stated) | 27.5% (active) |
| CC(C)Oc1cc(F)ccc1-c1cc(C(=O)Nc2cccc(Cl)c2)[nH]n1 | 24.4% (inactive) |
| COc1ccc(OC)c(C(=O)NC2CCCc3c2cnn3-c2cc(C)cc(C)c2)c1 (configuration not stated) | -5.27% (inactive) |
| CN(Cc1ccc(F)cc1Cl)S(=O)(=O)c1cccs1 | -6.7% (inactive) |
| O=C(NCCN1CCOCC1)c1ccccc1N1C(=O)[C@@H]2Cc3c([nH]c4ccccc34)C(c3cccc(Cl)c3)N2C1=O (some centres not stated) | 9.91% (inactive) |
| FC(F)(F)c1cccc(N/N=C/c2ccccc2)c1 | -6.47% (inactive) |
| Cn1nc(C(F)(F)F)c(C(=O)Nc2cccc(C(F)(F)F)c2)c1SCc1ccc(Cl)cc1 | 45.3% (active) |
| O=C1CCc2cc(S(=O)(=O)N3CCC(C(=O)NCc4ccccc4Cl)CC3)ccc2N1 | -13.3% (inactive) |
| COC(=O)c1ccc2c(c1)S(=O)(=O)NC(=NCCCN1CCOCC1)S2 | -10.8% (inactive) |
